# Compounds without any hit were thinned out: in the full panel of roughly 83,000, 20% have a hit.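 Each cell line was grown in a 96-well plate and treated with one concentration of compound for 48 hours. Values below 10 were considered active.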 Values without a mark were called inactive. Active and inactive are the calls of the source.
# Key:
# Assay in all cases: NCI-60 one-dose screen, 48 h (100 = growth as untreated, 0 = no growth, -100 = all killed)
# HCT-15 colon = details: 10 µM unless noted
# HT29 colon = details: 10 µM unless noted
# SNB-75 CNS = details: 10 µM unless noted
# SNB-19 CNS = details: 10 µM unless noted
# U251 CNS = details: 10 µM unless noted
# PC-3 prostate = details: 10 µM unless noted
# SK-MEL-5 melanoma = details: 10 µM unless noted
# UACC-62 melanoma = details: 10 µM unless noted
# LOX IMVI melanoma = details: 10 µM unless noted
# SK-MEL-28 melanoma = details: 10 µM unless noted
# SK-MEL-2 melanoma = details: 10 µM unless noted
# EKVX NSCLC = details: 10 µM unless noted
# SN12C renal = details: 10 µM unless noted
# UO-31 renal = details: 10 µM unless noted
# TK-10 renal = details: 10 µM unless noted
# ACHN renal = details: 10 µM unless noted
# CCRF-CEM leukemia = details: 10 µM unless noted
# MOLT-4 leukemia = details: 10 µM unless noted
# CAKI-1 renal = details: 10 µM
# A498 renal = details: 10 µM unless noted
Structure (SMILES),growth (HCT-15 colon),growth (HT29 colon),growth (SNB-75 CNS),growth (SNB-19 CNS),growth (U251 CNS),growth (PC-3 prostate),growth (SK-MEL-5 melanoma),growth (UACC-62 melanoma),growth (LOX IMVI melanoma),growth (SK-MEL-28 melanoma),growth (SK-MEL-2 melanoma),growth (EKVX NSCLC),growth (SN12C renal),growth (UO-31 renal),growth (TK-10 renal),growth (ACHN renal),growth (CCRF-CEM leukemia),growth (MOLT-4 leukemia),growth (CAKI-1 renal),growth (A498 renal)
C=C1C(=O)O[C@H]2[C@H]1CC/C(COC(=O)c1cccc3ccccc13)=C\CC[C@@]1(C)O[C@@H]21,-46.9% (active),-84.2% (active),29%,10.5%,-83.7% (active),-70.9% (active),-89% (active),-76.9% (active),-92.2% (active),-56.7% (active),-65.6% (active),-81.9% (active),-55.3% (active),-100% (active),-73.1% (active),-100% (active),-19% (active),-15.1% (active),,
CCCCNc1cc(C(=O)O)cc(S(N)(=O)=O)c1Oc1ccccc1,108%,112%,90.4%,106%,99.8%,95.7%,95.3%,101%,93.5%,109%,106%,106%,97.1%,85.4%,104%,,105%,110%,89.3%,89.1%
CC(=O)Nc1ccc(OC(=O)c2ccccc2O)cc1,107%,113%,114%,100%,99.3%,94.8%,109%,102%,99.7%,120%,147%,93.4%,102%,88.7%,128%,,95.9%,96.2%,91.3%,84.5%
COc1cc([C@@H]2c3cc4c(cc3C(OC3O[C@@H]5COC(C)O[C@H]5[C@H](O)[C@H]3O)C3COC(=O)[C@@H]32)OCO4)cc(OC)c1O (stereo partly specified),73.1%,64.5%,31.2%,27.4%,13.5%,63.3%,17.4%,33.7%,12%,61.4%,74.6%,57.8%,13%,64.3%,72.5%,,6.56% (active),2.96% (active),9.12% (active),36.2%
CC(C)Cn1cnc2c3ccccc3nc(NCn3nc(-c4cc(Cl)cc(Cl)c4Cl)oc3=S)c21,106%,98.5%,90%,111%,99%,86.2%,85.3%,90.1%,86.7%,110%,90.8%,89.1%,98.5%,64.8%,108%,97.6%,6.87% (active),20.4%,,89.5%
CCOC(=O)NNc1nncc2ccccc12,101%,104%,120%,99.2%,97.2%,97.7%,105%,101%,90.8%,122%,119%,78.3%,97%,90.4%,106%,,109%,94%,84.1%,96%
CC(C)NCC(O)COc1ccc(CC(N)=O)cc1 (stereo unspecified),99.3%,103%,99%,106%,101%,92.5%,94.9%,107%,98.1%,103%,105%,101%,104%,83.5%,105%,,100%,107%,94.1%,92.9%
O=C(c1ccccc1)[C@H]1[C@@H]2CCCN2[C@]2(C(=O)Nc3ccc(F)cc32)[C@]12C(=O)Nc1ccccc12,86.9%,89.8%,83.2%,90.8%,80.5%,65.7%,83.6%,70.7%,91.3%,92.8%,83.1%,70.8%,92%,85.4%,113%,88.6%,76.8%,59.5%,,
O=C(c1cc(-c2ccc(Cl)cc2)nc2ccccc12)N1N=C(c2ccccc2)CC1c1cc(-c2ccccc2)nn1-c1ccccc1 (stereo unspecified),56.7%,98.7%,69.2%,77.1%,63.8%,71.3%,78.7%,79.2%,57%,73.3%,86.4%,81.1%,85.5%,70.4%,131%,73%,65.1%,68.7%,,92.5%
COc1ccc(/C=C2\CS(=O)(=O)C/C(=C\c3ccc(OC)cc3)C2=O)cc1,2.14% (active),-51.2% (active),60.2%,3.69% (active),-3.78% (active),-33.5% (active),-91.5% (active),-64.1% (active),-26.7% (active),-23.4% (active),-7.45% (active),11.4%,-52.1% (active),-100% (active),2.72% (active),-51% (active),,-16.1% (active),,36%
COC1OCC(OS(=O)(=O)c2ccc(C)cc2)C(OC(=O)c2ccccc2)C1OC(=O)c1ccccc1 (stereo unspecified),38.3%,7.49% (active),32.5%,61.2%,39.3%,47.8%,30.7%,36.1%,44.8%,57.7%,36.1%,53.4%,74.3%,48.3%,88%,54%,,48.9%,,87.4%
COc1cc2c(cc1OCCCCC(=O)Nc1ccc(-c3nc4ccccc4s3)cc1)N=C[C@@H]1CCCN1C2=O,10.6%,-9.12% (active),-67.7% (active),14.1%,7.5% (active),-4.92% (active),-99.3% (active),-70.9% (active),1.99% (active),-44% (active),-2.21% (active),2.66% (active),15.3%,-31.6% (active),-0.417% (active),1.84% (active),,-31.7% (active),,-79.3% (active)
COc1ccccc1S(=O)(=O)Nc1ccc2c3c(cc(-c4cnn(C5CC5)c4)nc13)C(=O)N2C,62.7%,44%,19.2%,77.6%,81.6%,61.3%,57.5%,35.4%,47.5%,77%,78.6%,56.1%,76.7%,34.9%,48.2%,68%,76.9%,56.3%,,
CC1(C)Cc2c(Br)c(Br)c(Br)c(OCC(O)CN3CCN(c4ccccn4)CC3)c2O1 (stereo unspecified),79.7%,69.7%,187%,101%,82.3%,48.5%,63.5%,92.9%,68.6%,115%,77.1%,95.3%,106%,47.7%,66%,85.8%,,52.9%,,96.2%
COc1ccc(OC)c(NCC(=O)n2nc(/C=C\c3ccc(O)c(OC)c3)cc2/C=C\c2ccc(O)c(OC)c2)c1,17.5%,-70.2% (active),25.5%,16.7%,4.56% (active),23.2%,9.05% (active),15.8%,9.71% (active),21.2%,0.648% (active),28.7%,21.5%,5.1% (active),16.4%,18.6%,5.46% (active),7.73% (active),,34.1%
COc1ccccc1N1CCN(CCCOc2ccc(OCCCN3CCN(c4ccccc4OC)CC3)c(C(=O)c3cc(OC)c(OC)c(OC)c3)c2)CC1,140%,101%,120%,102%,118%,95.9%,87.6%,109%,116%,115%,97.2%,88.8%,110%,102%,123%,157%,,98.1%,,122%

# — PubChem BioAssay (NCI)
